aSyn UTR act = Activators working through SNCA 5'UTR binding (MLPCN); AID 1814; alpha-synuclein 5'UTR reporter, activators screen; 300,000 compounds, 7.1% hits; activity score, % (tested at 7.5 µM), hits read low; in the data active means activity score below about -60%
Numbers stand for hits; i = inactive. Only a sample is shown.

SMILES	aSyn UTR act
COc1ccc2nc(SCC(=O)NC3CC3)c(C#N)cc2c1	-68
C/C(=N\Nc1ccccn1)c1ccc2c(c1)OCO2	-159
COc1cc(/C=N/NC(=O)c2ccc(O)cc2)ccc1OCC(=O)Nc1cccc([N+](=O)[O-])c1	-82
CN1CCN(c2ccc(NC(=O)c3ccc(Cl)cc3Cl)cc2)CC1	-136
Cc1cc(C)nc(NC(=O)/C=C/c2ccccc2Cl)n1	-161
Cc1nc2cc(NC(=O)N3c4ccccc4CC3C)ccc2o1 (stereo not drawn)	-104
CC(C)c1nc(C#N)c(NN)o1	-127
O=C(Nc1ccc2c(c1)ncn2-c1ccccc1)c1ccco1	-131
Cc1cnc(NC(=O)Nc2ccc(Cl)cc2)s1	-186.8
CCC(=O)Nc1ccc(NC(=O)c2ccco2)cc1	-136
Cc1ccc(Nc2nc(N)nc(CSC(=S)N3CCOCC3)n2)cc1	-127
COc1ccc(C(=O)NCC2OCCc3ccccc32)c(O)c1 (stereo not drawn)	-88
COC(=O)CN(C)C(=O)c1ccc2nc(Cc3cccc(Cl)c3)oc2c1	-109
O=C(OCC(=O)N1CCN(c2ccccc2)CC1)c1ccccc1[N+](=O)[O-]	-141
Cc1ccccc1-c1nnc(CN2CCC(C)CC2)o1	-76.5
CC1CC1C(=O)Nc1nc(-c2ccccc2)cs1 (stereo not drawn)	-122
O=C(c1ccco1)N1CCN(c2ncnc3c2cnn3-c2ccccc2)CC1	-94
O=C(O)c1ccccc1C(=O)Nc1ccccc1NC(=O)c1ccccc1C(=O)O	-126
CN1CCN(c2ccc(NC(=O)c3ccccc3Br)cc2)CC1	-120
CCCC(=O)Nc1nc2ccc(OC)cc2s1	-132.8
O=C(c1ccccc1)c1ccc2nc(-c3ccc(NC(=O)c4ccccc4Br)cc3)[nH]c2c1	i
CC(=O)c1ccc(NC(=O)Nc2cccc(Cl)c2)cc1	-82
Cn1cc(Br)c(C(=O)Nc2ncc(Br)s2)n1	-147
CCOC(=O)CNC(=O)c1cc(-c2ccc3c(c2)OCCO3)oc1C	-99
Cc1ccc(OCC(=O)Nc2ccc3c(c2)OCO3)c(C)c1	-174.9
SMILES	aSyn UTR act
Oc1c(CN2CCN(c3ccccc3)CC2)cc(Br)c2cccnc12	i
c1csc(-c2noc(CN3CCc4sccc4C3)n2)c1	-69
c1cc2c(cc1C1CCCCC1)c1c3n2CCCNC3CCC1 (stereo not drawn)	i
COc1cccc(C(=O)Nc2ccccc2F)c1	-73
c1ccc2c(c1)oc1c(Nc3ccc4c(c3)OCO4)ncnc12	-108
O=C(NC1CCCCC1)c1cc(-c2ccc(Cl)cc2)on1	-114.7
CC1(C)Cc2nc3sc4c(SCC(=O)NCc5ccccc5)ncnc4c3cc2CO1	i
CC(=O)Nc1nc2ccccc2n1CCOc1ccccc1Cl	i
Cc1cccc(/C(N)=N/OC(=O)N2c3ccccc3Sc3ccccc32)c1	-70
O=C(Nc1nc(-c2nc3ccccc3s2)cs1)c1ccco1	-161
O=C1N/C(=N\N=C\c2cccnc2)SC1Cc1ccc(SC(F)F)cc1 (stereo not drawn)	i
CC(C)c1nnc(NC(=O)c2sc3ccccc3c2Cl)s1	-110.5
O=C(Nc1ccc(-c2cn3c(n2)SCC3)cc1)c1ccc2ccccc2n1	-186
O=C(N/N=C1/CC2C=CCC12)c1ccco1 (stereo not drawn)	-66
COc1cc(/C=N/NC(=O)c2ccncc2)ccc1OCc1cnc(Cl)s1	-153
C=C1C(=O)C=C[C@]2(C)C[C@@H]3OC(=O)[C@](C)(O)[C@H]3C[C@@H]12	-527
CCCc1cc(=O)oc2cc(OCC(=O)Nc3ccccn3)ccc12	-92
CCc1ccc(NC(=O)C(=O)NCc2ccccn2)cc1	-144
CC(C)c1cc(C(=O)Nc2cc(Cl)ccc2O)no1	-290
COc1ccc(CC(=O)NCc2ccc(-n3cccc3)cc2)cc1OC	i
COc1cc2c(cc1NC(=O)C(C)Sc1cccc[n+]1[O-])oc1ccccc12 (stereo not drawn)	-241.2
COc1ccccc1N1CCN(c2ccc(-c3ccccc3)nn2)CC1	i
Cc1cccc(N2CCN(C(=O)NC3CCCCC3)CC2)c1C	-94.8
CCOC(=O)N/N=C/C=C/c1ccccc1[N+](=O)[O-]	-75
COC(=O)C1=C(Nc2ccccc2NC(=O)c2ccccc2C(=O)O)CSC1	-167
SMILES	aSyn UTR act
NNc1nc(Nc2ccccc2)nc(Nc2ccccc2)n1	-117.0
CCCC(=O)Nc1nnc(-c2ccc3c(c2)OCO3)s1	-141
CN(C)CCN(C(=O)c1cccs1)c1nc2cc3c(cc2s1)OCCO3	-105.7
Cc1ccc2nc(SCC(=O)c3ccccc3)nc(=O)n2c1	-112
O=C1N/C(=C/c2ccsc2)C(=O)N1c1ccccc1	-96
Nc1ccc(-n2nc3ccccc3n2)cc1	i
Cc1ccc(NC(=O)c2ccc(S(=O)(=O)NCc3ccco3)cc2)nc1	-130.9
COC(=O)c1sccc1NC(=O)c1ccc2c(c1)OCO2	-91
CCOC(=O)c1ccc2ncc(-c3ccccc3)nc2c1	-160.0
Cc1ccc(NC(=S)C2=C(O)c3ccccc3N(C)S2(=O)=O)cc1	-100
CCC(C)NC(=O)c1cc(Cl)c(NC(=O)C2=C(C)OCCS2)cc1OC (stereo not drawn)	-62
Cc1cc(C(=O)COc2ncnc3sccc23)c(C)n1C1CC1	-79
Brc1cc(Br)c2nc(-c3cccs3)ccc2c1	-157
Cc1ccccc1-c1nc(-c2ccc(NC(=O)c3ccc4c(c3)OCO4)cc2)no1	-71
COc1cc(SC)ccc1C(=O)Nc1ccc(Br)cn1	i
COc1ccc(/C=N\NC(=O)c2c(C)nc3ccc(Br)cn23)cc1	i
COc1cccc(Cn2c(=O)sc3ccccc3c2=O)c1	-78.5
CC(/C=N/NC(=O)c1nnn(-c2nonc2N)c1C(C)C)=C\c1ccco1	-62.2
Cc1cc(NC(=O)CSc2nc(C3CC3)nc3sc4c(c23)CCC(C)C4)no1 (stereo not drawn)	-70
Cc1cnn(C(=S)NCCc2ccccc2)c1	-136
COc1ccccc1CNC(=O)CCCc1ccccc1	-68.5
Cc1cc(C)n2cc(CSc3nc4ccccc4s3)nc2n1	-107
COc1ccc(Nc2nc(N)nc(CSc3nccn3C)n2)cc1	-86.8
N#Cc1c(NC(=O)c2ccc([N+](=O)[O-])o2)sc2c1CCC2	-107
CC(=O)c1cccc(NC(=O)c2ccc3c(c2)OCO3)c1	-128
SMILES	aSyn UTR act
O=C(COc1ccc(Cl)cc1)Nc1ncccn1	-99.0
CC(=O)c1cnc2nc(SCc3ccccc3)nn2c1C	-157
COc1ccc(/C(N)=N/OC(=O)c2ccc3c(c2)OCO3)cc1OC	-87
Cc1cc(O)ccc1N/C=C(\C#N)c1nc2ccccc2o1	-141
Cc1cc2oc(=O)cc(COC(=O)c3n[nH]c4ccccc34)c2cc1C	-133.6
Cn1cccc1C(=O)NNC(=O)COc1ccccc1F	-87
O=C(/C=C/c1ccco1)Nc1ccc2nn(-c3ccccc3)nc2c1	-209
Nc1nc(SCc2ccccc2)ns1	-88.8
CCNC(=S)Nc1cc(-c2ccc(Cl)cc2)[nH]n1	-87
O=C(Nc1cccc2ccccc12)OCc1cncs1	-62
Cc1nc(OCc2ccccc2)c2sc3nc4c(cc3c2n1)COC(C)(C)C4	-184.6
Cc1cc(N/N=C/c2c(O)ccc3ccccc23)nc(-c2ccccc2O)n1	i
Cc1ccccc1OCc1nc2ccccc2[nH]1	-138
Cc1cnc(NC(=O)c2sc3ccccc3c2Cl)s1	i
CC(N=c1ccccn1C(=O)Nc1ccc(Cl)cc1)c1ccco1 (stereo not drawn)	-121.0
OC1CCCN(c2c3c(nc4cc(-c5cccc(F)c5)nn24)CCCC3)C1 (stereo not drawn)	-98.5
N#Cc1nc(-c2ccccc2F)oc1NCCc1ccccn1	-81
CCOC(=O)N/N=C/C(Cl)=C/c1ccccc1	-128
COc1ccc(Cc2nnc(N/N=C/c3ccc(O)cc3)[nH]c2=O)cc1OC	i
COc1cccc(NC(=O)N2CCCCCC2)c1	-88
C=CCn1c(=O)c(C(=O)Nc2ccc(C)cc2)c(O)c2ccccc21	-76.2

Source: PubChem (Broad Institute)
